Source: PubChem BioAssay (several laboratories)
In the library only some 1.7% were active in any assay of this set; here they are far more common.
PfHsp40 rescue – compounds rescuing yeast from Plasmodium falciparum HSP40 toxicity; 340,000 tested, 0.68% active; S. cerevisiae expressing PfHsp40, growth rescue, ATP luminescence; growth rescue, % at 12.5 µM; in the data active means growth rescue above about 28%, passing the limit was not always enough;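 further: yeast W303a lacking pdr1 and pdr3 grown in galactose medium; growth measured after three days at 30 °C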
MazF activator – activators of E. coli MazEF toxin-antitoxin RNase; P0AE70; FAM/BHQ RNA-DNA oligo cleavage fluorescence, 5 h; activation, % at 20 µM; 350,000 tested, 0.32% active; in the data active means activation above about 50%
Target sequence (P0AE70 whole entry, looked up): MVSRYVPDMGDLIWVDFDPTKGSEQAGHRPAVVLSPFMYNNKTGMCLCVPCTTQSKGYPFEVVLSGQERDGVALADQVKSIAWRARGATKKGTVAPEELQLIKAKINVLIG
DUSP3 inh – inhibitors of human VHR1 phosphatase (DUSP3); P51452; 290,000 tested, 0.52% active; inhibition, % at 13.3 µM; recombinant VHR phosphatase, pNPP absorbance; in the data active means inhibition above about 50%
Target sequence (P51452 whole entry, looked up): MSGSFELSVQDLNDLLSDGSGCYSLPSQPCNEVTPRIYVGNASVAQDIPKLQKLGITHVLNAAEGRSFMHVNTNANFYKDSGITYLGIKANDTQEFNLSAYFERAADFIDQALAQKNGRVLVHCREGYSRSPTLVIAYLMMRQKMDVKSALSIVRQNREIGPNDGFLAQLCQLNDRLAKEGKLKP
BJeLR viability – kills HRASV12-expressing BJeLR cells | AID 1554 | BJeLR (HRASV12) viability, CellTiter-Glo ATP luminescence, 48 h | 300,000 tested, 0.17% active | inhibition, % (no concentration beside the values); in the data active means inhibition above about 50%
3CLpro inhibitor – SARS-CoV 3CLpro protease inhibition; P0C6X7; recombinant SARS-CoV 3CLpro, quenched FRET peptide cleavage; inhibition, % at 6 µM; 290,000 tested, 0.14% active; in the data active means inhibition above about 12%
BH1578 lux ind – inducers of Vibrio cholerae quorum light production without autoinducers | V. cholerae BH1578 lux reporter, luminescence, 6 h | activation, % at 18.7 µM | 350,000 tested, 0.16% active | AID 588436; in the data active means activation mostly above about 9.7%, no sharp cut-off
* = called active by the depositor; i = inactive; ? = inconclusive; nt = no result given; + = active, no number; ! = not active in a repeat.

SMILES	PfHsp40 rescue	MazF activator	DUSP3 inh	BJeLR viability	3CLpro inhibitor	BH1578 lux ind
CCOc1cc(/C=C2/C(=N)N3OC(C)=CC3=NC2=O)ccc1OCCOc1ccccc1	-1	149*	16	-3	2	-17
COc1ccc(-c2csc(NC(=O)c3ccccc3F)c2C(=O)O)cc1	310*	-8	-9	-12	9	-1
COc1ccc(NC(=O)CSc2nc3ccccc3c(=O)n2Cc2cccs2)c(OC)c1	nt	nt	18	-11	0	nt
CC(=O)O[C@H]1[C@@H](O)[C@H](O)[C@H](Oc2c(O)c(C)c3c4c2[C@@H](C)CC[C@@H]4[C@@H](C)C[C@H]3C=C(C)C)O[C@H]1C	125*	-7	nt	nt	nt	0
COc1ccc(CCNC(=O)c2ccc(NC(=O)CC3SC(N4CCCC4)=NC3=O)cc2)cc1 (configuration not stated)	0	1	nt	9	nt	i
O=C(/C(N=Nc1cccc(C(F)(F)F)c1)=C(/O)c1cccs1)C(F)(F)F	195*	2	29	7	-1	0
Cc1[nH][nH]c(=O)c1C(c1c(C)[nH][nH]c1=O)c1cn(Cc2ccccc2Cl)c2ccccc12	0	71*	-5	10	3	i
CCc1cc(C(=O)OC)c(NC(=O)CC2Nc3cc(C)c(C)cc3NC2=O)s1 (configuration not stated)	-1	153*	21	12	-2	-3
O=C(N/N=C/c1c[nH]c2ccccc12)c1ccc(Cl)cc1	0	-9	12	2	-5	i
O=C(N/N=C/C(Br)=C/c1ccccc1)C(O)c1ccccc1 (configuration not stated)	2	2	24	7	-5	i
OC[C@@H]1CN(CCN2CCOCC2)C[C@H](n2cnc3c(NC4CCC4)ncnc32)O1	nt	nt	nt	nt	nt	i
O=C(Cn1cnc2ccccc2c1=O)c1ccc2ccccc2c1	2	28	14	-6	2	0
Cc1ccc(CSc2nc3ccccc3cc2C=O)cc1	1	-2	10	44	-6	-1
C/C(=N\NC(=O)c1ccc(O)cc1)c1cccc(NC(=O)c2ccc(Cl)cc2)c1	44*	3	nt	3	nt	-1
COc1cccc(Nc2c(Nc3cccc(OC)c3)c(=O)c2=O)c1	-1	-7	59*	5	1	-1
NNC(=O)c1cc(-c2ccc(N)cc2)nc2ccc(Br)cc12	nt	7	54*	-7	-1	1
C(=N\Nc1nc2ccccc2[nH]1)/c1ccc2ncccc2c1	-2	3	20	88*	-10	-1
CCOc1ccc(NC(=O)C(CC(=O)O)Cc2ccccc2)cc1 (configuration not stated)	2	1	6	6	-5	1
Cc1ccc(OCCOCCN2CCCC2)c(Br)c1	0	8	59*	7	-7	0
O=C(CCN1CCCO1)N1CCCC(N2CCN(c3ccccc3F)CC2)C1 (configuration not stated)	3	9	35	3	-3	i
CC(C)c1ccc(CN2CCC(n3nccc3NC(=O)C3CCCC3)CC2)cc1	nt	0	nt	nt	nt	-3
CCC(=O)N(C1=C(NC(C)C)C(=O)c2ccccc2C1=O)C(C)C	-1	4	4	-1	-3	0
O=C(N/N=C/c1cccc([N+](=O)[O-])c1)c1ccc(Br)cc1	0	0	57*	-19	-1	0
CCOc1cc(N2CCOCC2)c(OCC)cc1NC(=O)CN1C(=O)NC2(CCCCC2)C1=O	-1	1	nt	nt	nt	i
Cc1c(C(=O)NCc2ccc3c(c2)OCO3)sc2nc(-c3ccccc3)cn12	0	20	9	2	-4	-3
SMILES	PfHsp40 rescue	MazF activator	DUSP3 inh	BJeLR viability	3CLpro inhibitor	BH1578 lux ind
S=C(Nc1ccc(Oc2ccccc2)cc1)NC1CCCCCC1	?	5	5	3	3	5
COc1cc2c(cc1OC)C(C)N(C(=O)c1ccc(C)o1)CC2 (configuration not stated)	0	-3	2	-2	-2	0
Nc1c(C(=O)Nc2ccccc2)sc2nc3c(c(-c4ccco4)c12)CCC3	-1	87*	10	4	-10	-6
Cc1cc(N/N=C/c2ccc(O)cc2)c2cccc(C)c2n1	-1	1	12	2	-11	-1
Cc1ccc(-c2cc(-c3ccccc3)nc(N)c2C#N)o1	-1	83*	26	-5	5	i
O=[N+]([O-])c1ccc(NC2CCN(Cc3ccccc3)CC2)c2ccncc12	2	58*	16	-2	-3	-1
COc1ccc(CNC(=O)c2cc3cccc(OC)c3oc2=N)cc1	0	11	54*	-6	-1	-4
CCN(CC)Cc1c[nH]c2c(C(=O)OC)cccc12	1	7	25	-3	2	17*
CC(C)C(NC(=O)/C=C/c1ccc(F)cc1)C(C)C	2	-2	18	10	0	+
CCC(=O)OCC(=O)Nc1cc(C)c(C)cc1[N+](=O)[O-]	0	-1	51*	-4	-4	i
CC1Cn2c(nc3sc4c(c3c2=O)CC(C)(C)OC4)N1CCO (configuration not stated)	1	4	53*	-3	0	1
CC(C)(C)C1CCC(OCC(O)CN2CCCC2)CC1 (configuration not stated)	-1	3	-2	3	5	i
Cc1ccc2oc(=O)c3cc(C(=O)NCCCN4CCCC(C)C4)sc3c2c1 (configuration not stated)	2	21	51*	9	-8	-4
Nc1nc2sc3c(c2c(=O)s1)CCCC3	290*	8	21	-4	-1	-2
CCNc1ccc(Br)cc(C(=O)/C=C/c2ccc(Cl)cc2)c1=O	1	-38	15	-9	3	0
CN1CCN(S(=O)(=O)c2ccc(F)cc2)CC1	nt	-3	nt	nt	nt	0
Cc1cc(C(=O)OCC(=O)Nc2ccccc2C#N)c(C)o1	-1	10	nt	nt	nt	390*
O=C(O)c1ccc2cc[nH]c2c1	1	2	54*	0	-3	nt
CC(C)(C)c1nnc2sc(SCC(=O)N3CCCCC3)nn2c1=O	-1	2	nt	nt	nt	i
CN1CCN(C(=O)C2CCC(CNS(=O)(=O)c3cccc4cccnc34)CC2)CC1 (configuration not stated)	-2	3	11	1	2	0
